Source: PubChem BioAssay
For some of these results: Potency and affinity values are given separately. The list shows a part of the results. Activity calls are given as the source filed them.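 How the source made its calls, unless noted: active means substances whose mean melting-temperature shift, as a percentage of the reference inhibitor's shift, reaches about 5.3% (limit read from the data); inactive means the rest.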

Key:
[1] = target: Carboxy-terminal domain RNA polymerase II polypeptide A small phosphatase 1 (Homo sapiens) (UniProt Q9GZU7); assay: SCP1 melting temperature change from compounds – biophysical, differential scanning fluorimetry, orthogonal assay for Scp-1 inhibitor project, confirmation (AID 540329); conditions: Recombinant SCP1, Sypro Orange thermal shift Tm; at 40 µM; stronger effect = higher value;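 further: 0% = Tm of DMSO wells and 100% = Tm with sodium orthovanadate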
Sequence of Carboxy-terminal domain RNA polymerase II polypeptide A small phosphatase 1 (Homo sapiens) (Q9GZU7 76-261 limits assumed): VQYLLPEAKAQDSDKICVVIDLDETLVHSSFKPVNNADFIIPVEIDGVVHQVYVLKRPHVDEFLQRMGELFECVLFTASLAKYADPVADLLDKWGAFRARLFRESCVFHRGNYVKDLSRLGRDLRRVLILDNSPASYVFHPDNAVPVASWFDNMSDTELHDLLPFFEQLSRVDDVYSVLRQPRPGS

[2] = Brca1-Bard1 BiLC signal decrease – luminescence, single concentration, counter-screen for Mdm2/MdmX interaction inhibitor project, confirmation (AID 504668; call rule not given here); conditions: Brca1/Bard1 bimolecular luciferase complementation counterscreen, at 8 µM, stronger effect = higher value
[3] = target: Tumor necrosis factor receptor superfamily member 10B (Homo sapiens) (UniProt O14763); assay: viability loss of caspase-8 NB7 cells with TRAIL – with/without TRAIL, luminescence panel, confirmation (AID 651596; in the data active means activity above about 50%); conditions: NB7 neuroblastoma + caspase-8, TRAIL sensitization, NB7 Caspase-8, with TRAIL, mean of runs, at 10 µM, stronger effect = higher value
Sequence of Tumor necrosis factor receptor superfamily member 10B (Homo sapiens) (O14763 whole entry, looked up): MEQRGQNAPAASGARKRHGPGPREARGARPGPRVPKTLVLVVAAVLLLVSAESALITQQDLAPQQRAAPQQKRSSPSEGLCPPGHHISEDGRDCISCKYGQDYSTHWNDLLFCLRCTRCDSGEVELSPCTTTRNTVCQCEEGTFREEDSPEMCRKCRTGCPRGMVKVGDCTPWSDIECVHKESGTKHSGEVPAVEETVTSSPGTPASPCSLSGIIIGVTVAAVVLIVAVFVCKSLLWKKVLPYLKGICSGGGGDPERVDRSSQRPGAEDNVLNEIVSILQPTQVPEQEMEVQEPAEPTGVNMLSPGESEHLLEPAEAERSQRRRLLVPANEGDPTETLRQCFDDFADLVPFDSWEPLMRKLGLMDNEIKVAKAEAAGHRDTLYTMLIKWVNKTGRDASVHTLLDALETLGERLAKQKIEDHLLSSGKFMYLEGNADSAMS

[4] = as above; conditions: NB7 neuroblastoma + caspase-8, without TRAIL, NB7 Caspase-8, without TRAIL, mean of runs, at 10 µM
[5] = target: Tumor necrosis factor receptor superfamily member 10B (Homo sapiens) (UniProt O14763); assay: compound enhancement of TRAIL-induced cell killing – NB7 cells plus caspase-8, luminescence, panel, dose response (AID 652002); conditions: NB7 neuroblastoma +caspase-8, TRAIL sensitization, luminescence viability, NB7+Caspase-8, with TRAIL, run 1; at 12.5 µM (top of the series)
[6] = target: Tumor necrosis factor receptor superfamily member 10B (Homo sapiens) (UniProt O14763); assay: as above; conditions: NB7 neuroblastoma +caspase-8, TRAIL sensitization, luminescence viability, NB7+Caspase-8, with TRAIL, run 2; at 12.5 µM (top of the series)
[7] = as above; conditions: NB7 neuroblastoma +caspase-8, no TRAIL, compound-alone cytotoxicity counter-screen, luminescence viability, NB7+Caspase-8, run 1; at 12.5 µM (top of the series) unless noted
[8] = as above; conditions: NB7 neuroblastoma +caspase-8, no TRAIL, compound-alone cytotoxicity counter-screen, luminescence viability, NB7+Caspase-8, run 2; at 12.5 µM (top of the series) unless noted
[9] = MLLE domain peptide-binding blockers, IC50 – biochemical, fluorescence polarization, FITC-PAM2 peptide, dose response (AID 602259;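 active means mean IC50 at or below a set limit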); conditions: GST-MLLE/FITC-PAM2 peptide binding
[10] = inhibition of PEG-3 promoter luciferase signal – cell-based, HeLa, luciferase reporter, single concentration, confirmation (AID 602417;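 active means at 20 µM dose, 40% or more inhibition averaged across four replicates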); conditions: HeLa PEG-Prom luciferase reporter, luminescence, overnight; at 20 µM; stronger effect = higher value
[11] = HIF-2a driven luciferase blockers, single dose – luminescence, 786-0 RCC cells, confirmation (AID 651580;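 active means mean inhibition across four replicates of at least 40 percent at the single tested concentration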); conditions: HIF-2a luciferase reporter luminescence, overnight, at 18.8 µM, stronger effect = higher value
[12] = HIF-1a luciferase reporter signal reduction – MiaPaCa-2 cells, single concentration, counter-screen for HIF-2a inhibitor project, confirmation (AID 651589;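 active means mean inhibition of the reporter signal across four replicates at the single tested dose of 50% or more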); conditions: MiaPaCa-2 HIF-1a luciferase reporter, desferoxamine, overnight; at 18.8 µM; stronger effect = higher value
PEG-3 [13] = target: PEG-3 (UniProt Q6IN02); assay: inhibition of PEG-3 promoter-driven reporter – cell-based, HeLa, luciferase, CREF/GAPDH counter-screen panel, dose response (AID 624167); conditions: CREF/GAPDH counter-screens; HeLa PEG-Prom luciferase reporter, overnight, run 1, dose range 1, at 100 µM (top of the series) unless noted
Sequence of PEG-3 (Q6IN02 whole entry, looked up): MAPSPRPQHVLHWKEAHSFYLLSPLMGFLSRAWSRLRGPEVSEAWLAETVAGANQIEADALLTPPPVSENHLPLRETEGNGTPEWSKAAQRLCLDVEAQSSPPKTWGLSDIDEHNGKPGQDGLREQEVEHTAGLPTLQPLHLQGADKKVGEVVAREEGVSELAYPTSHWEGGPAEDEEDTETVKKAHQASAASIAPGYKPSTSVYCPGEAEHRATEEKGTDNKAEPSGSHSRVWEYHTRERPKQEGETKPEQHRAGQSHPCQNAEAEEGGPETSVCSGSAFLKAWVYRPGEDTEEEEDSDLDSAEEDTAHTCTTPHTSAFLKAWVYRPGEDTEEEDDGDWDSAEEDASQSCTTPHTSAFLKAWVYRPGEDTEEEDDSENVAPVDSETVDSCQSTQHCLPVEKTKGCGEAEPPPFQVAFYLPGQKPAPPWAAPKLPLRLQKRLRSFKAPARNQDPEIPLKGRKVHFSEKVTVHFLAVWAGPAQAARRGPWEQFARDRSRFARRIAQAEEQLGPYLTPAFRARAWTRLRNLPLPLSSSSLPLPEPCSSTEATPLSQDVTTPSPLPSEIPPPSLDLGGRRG

PEG-3 [14] = target: PEG-3 (UniProt Q6IN02); assay: as above; conditions: CREF/GAPDH counter-screens; HeLa PEG-Prom luciferase reporter, overnight, run 2, dose range 1, at 100 µM (top of the series) unless noted
[15] = NF-kB reporter suppression in CF airway cells – cell-based, GFP fluorescence, single concentration, confirmation (AID 602472; in the data active means inhibition above about 40%;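 further: stimulus PAF is a Pseudomonas aeruginosa filtrate and not platelet activating factor; plate controls were DMSO wells with stimulus for no effect and unstimulated DMSO wells for full effect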); conditions: KKLEB CF airway cells, PAF-induced NF-kB-GFP fluorescence, overnight; at 5 µM; stronger effect = higher value
[16] = NFkB reporter suppression in cystic fibrosis bronchial cells – cell-based, uHTS hits, panel, cytotoxicity readout, dose response (AID 624344); conditions: CF bronchial epithelial cells, PAF-induced NFkB reporter inhibition, with PAF, run 1; at 79 µM (top of the series) unless noted
[17] = as above; conditions: CF bronchial epithelial cells, PAF-induced NFkB reporter inhibition, with PAF, run 2; at 79 µM (top of the series) unless noted

Q: With `CC1CCN(c2ccc(S(=O)(=O)Nc3cc(C(=O)O)cc(C(=O)O)c3)cc2[N+](=O)[O-])CC1` as the molecule, how does the thermal shift relative to vanadate control [1] read?
A: 15% (active)

Q: For `CC1CCc2c(sc3nc(C(C)(C)C)nc(N4CCN(C(=O)CCl)CC4)c23)C1` (configuration not stated), which inhibition [2] is on record?
A: 34.8% (active)

Q: What about the activity [3] of the same molecule?
A: 98.8%

Q: What about the activity [4] of the same molecule?
A: 99.2%

Q: Which thermal shift relative to vanadate control [1] does the source give for `Cc1ccc(NC(=O)c2cc(-c3ccc(C)o3)nc3ccccc23)nc1` here?
A: 5.81% (active)

Q: For `COc1ccc(OCC(=O)NNC(=O)c2ccc(-c3ccccc3)cc2)cc1`, which thermal shift relative to vanadate control [1] is on record?
A: 2.47% (inactive)

Q: Which thermal shift relative to vanadate control [1] does the source give for `O=C(Cn1cc(/C=N/NC(=O)c2cccc(C(F)(F)F)c2)c2ccccc21)Nc1ccc(F)cc1` here?
A: 10.6% (active)

Q: For `Cc1ccc(SCC(=O)NC(=O)NCc2ccco2)c(C)c1`, which thermal shift relative to vanadate control [1] is on record?
A: -1.14% (inactive)

Q: For `O=C(COc1ccc(-n2cnnn2)cc1)Nc1ccccc1Cl`, which thermal shift relative to vanadate control [1] is on record?
A: -5.03% (inactive)

Q: For `O=C(Nc1cc(S(=O)(=O)N2CCCCC2)ccc1Cl)C1COc2ccccc2O1` (configuration not stated), which thermal shift relative to vanadate control [1] is on record?
A: -12% (inactive)

Q: Which thermal shift relative to vanadate control [1] does the source give for `O=C(Nc1cccc(F)c1)c1cc(-c2ccco2)nc2ccccc12` here?
A: -0.45% (inactive)

Q: For `Cn1c(=O)c(C(=O)Nc2ccccn2)c(O)c2ccccc21`, which inhibition [2] is on record?
A: 28.9% (active)

Q: What about the activity [3] of the same molecule?
A: 60.7%

Q: And the activity [4]?
A: 58.8%

Q: For `O=C(c1ccc(CS(=O)(=O)c2ccccc2)o1)N1CCN(c2ccccc2)CC1`, which thermal shift relative to vanadate control [1] is on record?
A: -3.55% (inactive)

Q: Which inhibition [2] does the source give for `Cc1cc(NC(=O)c2cncc(Br)c2)ccc1NC(=O)c1cc2ccccc2o1` here?
A: 28.6% (active)

Q: What about the activity [3] of the same molecule?
A: 58.9%

Q: And the activity [4]?
A: 13.3%

Q: What about the activity, % sensitization [5] of the same molecule?
A: 7.53%

Q: What about the activity, % sensitization [6] of the same molecule?
A: 53.9%

Q: What about the activity, % sensitization [7] of the same molecule?
A: 12.3%

Q: And the activity, % sensitization [8]?
A: 28.1%

Q: With `CN(c1ccccc1)S(=O)(=O)c1ccc(Cl)c(C(=O)OCC(=O)NCc2ccco2)c1` as the molecule, how does the thermal shift relative to vanadate control [1] read?
A: -14.8% (inactive)

Q: Which results are given for `Cc1ccc(NC(=O)CSc2nc3ccc(Nc4nc(N5CCOCC5)nc(N5CCOCC5)n4)cc3s2)cc1`?
A: inhibition [2]: 26.2% (active); activity [3]: 58.1%; activity [4]: 40.5%; activity, % sensitization [5]: -7.95%; activity, % sensitization [6]: -11.3%; activity, % sensitization [7]: -21% [at 6.25 µM]; activity, % sensitization [8]: -31.8%

Q: With `CCCCCCc1cc2cc(S(=O)(=O)c3ccc(F)c(Cl)c3)c(=O)oc2cc1O` as the molecule, how does the inhibition [2] read?
A: 27.6% (active)

Q: And the activity [3]?
A: 55.4%

Q: And the activity [4]?
A: 40%

Q: What about the activity, % sensitization [5] of the same molecule?
A: -8.78%

Q: What about the activity, % sensitization [6] of the same molecule?
A: -2.26%

Q: What about the activity, % sensitization [7] of the same molecule?
A: -6.43%

Q: What about the activity, % sensitization [8] of the same molecule?
A: -24.8%

Q: With `C[c-]1[c-](C)[c-](C)[c-](C)[c-]1C.[Fe].c1cc2nccc(N3CCCC3)[c-]2c1` (configuration not stated) as the molecule, how does the IC50 [9] read?
A: > 66 µM (inactive)

Q: Which inhibition [10] does the source give for `Cc1ccc(C(NC(=O)C2CCN(CCOc3ccc(Cl)cc3Cl)CC2)c2ccccn2)cc1` (configuration not stated) here?
A: 36.9% (inactive)

Q: For `Cc1c(CCC(=O)O)c(=O)oc2c(C)c(OCc3ccccc3Cl)ccc12`, which inhibition [11] is on record?
A: 63.3% (active)

Q: And the inhibition [12]?
A: 46.2% (inactive)

Q: What does the source list for `O=C(O)c1ccc(N/N=C/c2ccc3ncccc3c2)cc1`?
A: inhibition [11]: 66.4% (active); inhibition [12]: 39.2% (inactive)

Q: Which inhibition [10] does the source give for `O=C(CSc1nc(Nc2ccccc2)nc(N2CCOCC2)n1)Nc1cc(Cl)ccc1O` here?
A: 78.8% (active)

Q: And the inhibition (PEG-3 [13])?
A: 98.4%

Q: What about the inhibition (PEG-3 [14]) of the same molecule?
A: 101%

Q: Which inhibition [10] does the source give for `COc1ccc(CN(C)C(=O)c2cc(-c3ccc(C)cc3C)nc3ccccc23)c(OC)c1OC` here?
A: 75.2% (active)

Q: And the inhibition [15]?
A: 61.6% (active)

Q: And the inhibition (PEG-3 [13])?
A: 102%

Q: What about the inhibition (PEG-3 [14]) of the same molecule?
A: 102%

Q: And the inhibition [16]?
A: 103%

Q: What about the inhibition [17] of the same molecule?
A: 111%
